An excerpt weighted towards active compounds, which were near 1.6% of everything screened.
KCNQ2 enhance – potentiators of rat KCNQ2 potassium channel | Potassium voltage-gated channel subfamily KQT member 2 (Rattus norvegicus), O88943 | CHO-K1 KCNQ2, FluxOR thallium flux fluorescence; stronger effect = higher value | B-score at 10 µM | 310,000 tested, 0.54% active | AID 2239, 2010;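 active = fluorescence ratio B-score at least 3 SD of library B-scores, with initial fluorescence B-score within 3 of them, cut at about 5.3 in these data; same plate scores as AID 2156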;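 note: B-score of peak minus minimum over baseline fluorescence ratio after K+ and Tl+ stimulus; positive B-score means potentiation of KCNQ2 with more thallium influx and brighter signal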
Target sequence (O88943 whole entry, looked up): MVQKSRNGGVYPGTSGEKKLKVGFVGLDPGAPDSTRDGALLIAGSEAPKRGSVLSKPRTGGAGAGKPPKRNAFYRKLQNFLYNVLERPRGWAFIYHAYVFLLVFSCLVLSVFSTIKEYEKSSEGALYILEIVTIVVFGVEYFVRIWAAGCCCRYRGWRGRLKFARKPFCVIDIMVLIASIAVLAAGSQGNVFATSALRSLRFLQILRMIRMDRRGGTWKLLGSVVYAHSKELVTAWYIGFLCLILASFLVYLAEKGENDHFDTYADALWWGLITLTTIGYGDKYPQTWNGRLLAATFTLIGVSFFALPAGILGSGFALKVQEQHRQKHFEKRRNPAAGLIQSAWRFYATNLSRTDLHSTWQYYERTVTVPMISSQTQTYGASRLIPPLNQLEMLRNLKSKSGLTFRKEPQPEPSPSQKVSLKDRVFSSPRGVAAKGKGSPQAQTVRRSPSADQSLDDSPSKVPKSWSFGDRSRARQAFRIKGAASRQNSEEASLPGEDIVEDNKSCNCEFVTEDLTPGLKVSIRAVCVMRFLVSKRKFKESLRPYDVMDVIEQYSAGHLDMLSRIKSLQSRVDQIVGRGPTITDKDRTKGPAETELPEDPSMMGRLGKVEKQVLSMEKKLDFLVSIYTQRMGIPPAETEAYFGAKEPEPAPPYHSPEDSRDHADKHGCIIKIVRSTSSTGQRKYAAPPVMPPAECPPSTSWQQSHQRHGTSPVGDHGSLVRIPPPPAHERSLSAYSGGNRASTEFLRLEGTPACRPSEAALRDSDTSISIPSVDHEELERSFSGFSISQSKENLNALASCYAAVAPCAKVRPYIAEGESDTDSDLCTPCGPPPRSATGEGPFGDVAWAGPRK
KCNQ2 inh – rat KCNQ2 potassium channel inhibitors, primary screen, cell-based, CHO-K1, FluxOR thallium flux, B-score; Potassium voltage-gated channel subfamily KQT member 2 (Rattus norvegicus), O88943; 20 min; stronger effect = lower value; B-score at 10 µM; 310,000 tested, 1.1% active; AID 2156, 2009;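 active = fluorescence ratio B-score at most minus 3 library SDs, with starting brightness B-score within 2 library SDs, cut at about -5.5 in these data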
The depositor's hits bear a star; i = inactive; . = no result given.

SMILES	KCNQ2 enhance	KCNQ2 inh
COc1ccc(-c2ccc(=O)n(CC(=O)NCC3COCCO3)n2)cc1 (centres undefined)	0.89	i
COc1ccccc1C(=O)N=C1SC2CS(=O)(=O)CC2N1c1ccccc1 (centres undefined)	1.7	i
Cc1cc(C)nc(/N=C(/NC(=O)Nc2cccc(Cl)c2)Nc2ccccc2)n1	-5.8	-5.8*
O=C(/C=C/c1ccc2c(c1)OCO2)NCCSCc1cccc(Cl)c1	.	i
CCOC(=O)NC(=O)c1cn(-c2ccc(OC)cc2)c(=O)[nH]c1=O	.	i
CC1=NN(C(=O)c2csc(C)c2C)C(O)(C(F)(F)F)C1 (centres undefined)	1.9	i
Cc1cccc(CN2CCC(Oc3ccc(C(=O)N4CCCC4)cc3)CC2)n1	.	i
O=C(Nc1ccccc1)C1=C[C@H](c2csc3ccccc23)C[C@H](OCc2ccc(CO)cc2)O1	-5.7	-5.7*
C/C(CCC(C)C)=N\Nc1cc(C)c2ccccc2n1	-8.3	-8.3*
O=C(COc1ccccc1F)NCc1nc2ccccc2[nH]1	.	i
Cc1ccc(SC[C@H](c2ccccc2)N2CCN(CCc3ccccc3)CCC2=O)cc1	-6.1	-6.1*
CCO/C(C)=N/n1c2nc3ccccc3nc2c2c(=O)n(CC(C)C)c(C)nc21	-5.6	-5.6*
CNC(=O)CSc1nnc(-c2ccncc2)n1Cc1ccccc1	.	i
COc1ccccc1C1(CC(=O)O)CCOC(C(C)C)C1 (centres undefined)	.	i
CSc1ncccc1C(=O)OCC(=O)NCc1ccc2c(c1)OCO2	0.47	i
Cc1ccc(C(=O)NC(C)c2ccc3c(c2)OCO3)s1 (centres undefined)	3.1	i
COc1ccc(C)cc1NC(=O)C(=O)NNC(=O)COc1ccc(Cl)cc1	11*	i
O=S(=O)(NC1c2cccc3cccc(c23)C1Sc1ncccn1)c1ccc(Cl)cc1 (centres undefined)	-6.3	-6.3*
Cc1ccc(C(=O)NCCN2C3=NC[C@H](C(C)C)N3C[C@H]2Cc2ccc(O)cc2)cc1Br	.	i
COc1ccc(NC(=O)[C@H](Cc2c[nH]c3ccccc23)NC(=O)[C@@H]2Cc3ccccc3CN2)cc1	.	i
COc1ccc(C(=O)NCCS(=O)(=O)NC(C)c2ccccc2)cc1 (centres undefined)	2.1	i
COc1ccc(C(=O)Nc2nc(CC(=O)NCCc3ccccc3)cs2)cc1	.	i
Cc1cnc(C(=O)OCC(=O)NC(=O)c2ccccc2)cn1	.	i
O=C(/C=C/c1ccccc1)c1cc(Br)ccc(=O)c1O	0.7	i
CCC1CCCCN1C(=O)/C=C/c1ccc2c(c1)OCO2 (centres undefined)	0.86	i
SMILES	KCNQ2 enhance	KCNQ2 inh
COc1ccc(CN2CCC(N(CCc3ccccc3)Cc3ccccc3)CC2)c(OC)c1	.	i
O=c1cc(N2CCCCC2)c(-c2ccccc2)nn1Cc1ccc(Cl)cc1Cl	-7.7	-7.7*
COc1ccc(C(=O)NNC(=O)C(=O)Nc2ccc(C)c(Cl)c2)cc1	3.6	i
Cc1cccc(OCC(=O)N2CCN(C(=O)c3ccco3)CC2)c1	.	i
C[C@@H](CN1C2=NC[C@H](Cc3ccc(O)cc3)N2C[C@H]1Cc1ccc(O)cc1)NC(=O)CCC1CCCCC1	.	i
CC(=O)N1c2ccc(S(=O)(=O)NCC3CCC(C(=O)NCc4ccco4)CC3)cc2CC1C (centres undefined)	.	i
Cc1ccc(-c2cc(C(=O)N3CCCC3)c3ccccc3n2)s1	-5.9	-5.9*
COc1ccc(CNC(=O)Cn2cc3c(n2)CCCCC3)cc1	0.78	i
CCN(CC(=O)Nc1ccccc1C(F)(F)F)C(=O)c1cc(-c2cccs2)nn1-c1ccccc1	.	i
Cc1ccc(C(c2cc(Br)ccc2O)N2CCSCC2)cc1 (centres undefined)	-5.8	-5.8*
CC(C)(CO)NC(=O)c1ccc2nc(Cc3cccc(Cl)c3)oc2c1	0.39	i
Cc1ccc(N=Nc2ccc(O)c3ncccc23)cc1C	2.8	i
O=C(c1cccc(Cl)c1)N1CCC(=O)N(C(COCc2ccccc2)Cc2ccccc2)CC1 (centres undefined)	-5.8	-5.8*
CC1=NN(C(=O)c2ccc(Cn3nc(C)c(Br)c3C)cc2)C(O)(C(F)(F)F)C1 (centres undefined)	13*	i
O/N=C/c1cc(Br)cc(Br)c1OCc1ccccc1	-5.6	-5.6*
N#Cc1cccc(Nc2c3c(nc4ccccc24)CCC3)c1	.	i
CCCc1nc(SCC(=O)N2CCCCCC2)c2c(=O)n(C)c(=O)n(C)c2n1	19*	i
CCC(C)(C)NC(=O)C(c1ccc(C)cc1)N(CC1CCCO1)C(=O)c1csnn1 (centres undefined)	0.7	i
COc1ccc(S(=O)(=O)N2CCN(c3ccc(C)cc3C)CC2)cc1OC	.	i
CC(C)c1ccc(NC(=O)[C@H](Cc2c[nH]c3ccccc23)NC(=O)[C@@H]2Cc3ccccc3CN2)cc1	-8.2	-8.2*
C#CCNC(=O)C1=C[C@@H](c2ccc(Br)cc2)C[C@@H](OCc2ccc(CO)cc2)O1	.	i
O=C(COc1ccc(C(=O)NCCN2CCOCC2)cc1)Nc1cccc(C(F)(F)F)c1	-5.7	-5.7*
